# This is a sample that favours compounds with a hit; in the whole collection about 1.3% have one here.
# AmpC no deterg: qHTS Inhibitors of AmpC Beta-Lactamase (assay without detergent) | P00811 | AmpC nitrocefin hydrolysis, absorbance 480 nm, 0.0001% Triton | Potency, µM (highest dose often 57.1 µM), for the others: top-dose activity change, negative = inhibition, most hits filed as inhibitors | actives 0.52% (n = 330,000) | AID 485341, 2010;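 also: potency is read from the fitted curve at half-maximal effect; plate controls were no compound for no effect and no enzyme for full effect; nearly all actives have a fitted effect of over 20% in size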
# Target sequence (P00811 whole entry, looked up): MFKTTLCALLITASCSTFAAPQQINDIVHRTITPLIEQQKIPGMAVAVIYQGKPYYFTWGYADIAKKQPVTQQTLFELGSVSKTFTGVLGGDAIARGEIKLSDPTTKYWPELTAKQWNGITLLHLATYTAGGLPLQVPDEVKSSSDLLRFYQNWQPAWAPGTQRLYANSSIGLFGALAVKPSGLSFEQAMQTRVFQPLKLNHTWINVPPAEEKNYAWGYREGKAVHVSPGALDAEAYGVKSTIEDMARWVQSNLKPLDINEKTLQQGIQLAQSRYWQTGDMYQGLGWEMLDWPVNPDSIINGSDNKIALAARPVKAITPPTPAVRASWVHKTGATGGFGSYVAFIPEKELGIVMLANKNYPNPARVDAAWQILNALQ
#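 AmpC (5.3 nM in the dispensed reagent) in 20 mM phosphate pH 7.0 with 0.01% (detergent screen) or 0.0001% Triton X-100 was preincubated with compounds for 15 min at room temperature. Nitrocefin was then added from an 800 uM solution, and hydrolysis was followed at 480 nm.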
# AMA1-RON2 inh: qHTS for Inhibitors of AMA1-RON; Towards Development of Antimalarial Drug Lead: Primary Screen; Plasmodium falciparum AMA1 (3D7) - RON2 peptide interaction; AlphaScreen AMA1-biotinylated RON2 peptide binding; Potency, µM (highest dose often 58.2 µM), inactives show top-dose activity change, negative = inhibition, actives largely listed as inhibitors; actives 0.2% (n = 360,000); AID 720542, 2013;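 also: potency is read from the fitted curve at half-maximal effect; 0% = vehicle wells and -100% = peptide control; nearly all actives have a fitted effect of over 45% in size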
#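 AMA1 (3D7) with his tag at 25 nM final met compounds first, then biotinylated RON2 peptide at 25 nM; detection used donor plus acceptor beads, 10 µg/mL apiece, read by AlphaScreen after 30 min at room temperature.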
# VACV Venus inh: qHTS for Stage-Specific Inhibitors of Vaccinia Orthopoxvirus: Venus Reporter Primary qHTS | Vaccinia virus Venus reporter expression, fluorescence | Potency, µM (top dose mostly 36.5 µM), for the others: top-dose activity change, negative = inhibition, usual class: inhibitors | actives 0.46% (n = 330,000); calls by dose curve; tested in A549 cells; also: potency is read from the fitted curve at half-maximal effect; % is scaled to controls: 0 for no effect and ±100 for the full control effect; nearly all actives have a fitted effect of over 30% in size
# SARS PLpro yeast-1: qHTS of Yeast-based Assay for SARS-CoV PLP | Potency, µM (titrated, usually from 32.9 µM), for inactives: at the highest dose activity, positive = growth rescue, most hits filed as activators | S. cerevisiae expressing SARS-CoV PLpro, growth rescue | actives 0.19% (n = 330,000); calls by dose curve; also: potency is read from the fitted curve at half-maximal effect; 0% is about no effect; nearly all actives have a fitted effect of over 55% in size
# Vaccinia mCherry: qHTS for Stage-Specific Inhibitors of Vaccinia Orthopoxvirus: mCherry Reporter Primary qHTS; actives 0.63% (n = 310,000); Potency, µM (top dose mostly 36.5 µM), without a hit: at the top dose activity change, negative = inhibition, most hits filed as inhibitors; Vaccinia virus mCherry reporter infection, fluorescence; calls by dose curve; tested in A549 cells; also: potency is read from the fitted curve at half-maximal effect; % is scaled to controls: 0 for no effect and ±100 for the full control effect; nearly all actives have a fitted effect of over 35% in size
# AmpC inh detg: qHTS Inhibitors of AmpC Beta-Lactamase (assay with detergent); P00811; AmpC hydrolysis of nitrocefin, absorbance 480 nm, 0.01% Triton; Potency, µM (highest dose often 114 µM), without a hit: at the top dose activity change, negative = inhibition, hits mostly inhibitors; actives 0.041% (n = 370,000); AID 485294, 2010;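 also: potency is read from the fitted curve at half-maximal effect; 0% = no-compound wells and -100% = no-enzyme wells; nearly all actives have a fitted effect of over 25% in size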
#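 AmpC (5.3 nM in the dispensed reagent) in 20 mM phosphate pH 7.0 with 0.01% (detergent screen) or 0.0001% Triton X-100 was preincubated with compounds for 15 min at room temperature. Nitrocefin was then added from an 800 uM solution, and hydrolysis was followed at 480 nm.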
# SARS PLpro yeast-2: qHTS of Yeast-based Assay for SARS-CoV PLP: Hit Validation | yeast expressing SARS-CoV PLpro, growth phenotype rescue | calls only | shares compounds with SARS PLpro yeast-1 | actives 19% (n = 1,000) | AID 652038, 2013; call rule not given here
# * hit, by the source's call; i = inactive; ? = inconclusive; / = no result given; + = active, no number; ! = repeats disagree; [ ] = dose if it differs, or a comment. Unless noted, calls follow the shape of the dose curve; as a rule, active = well fitted curve in the direction sought with a large enough effect; inconclusive = small, poorly fitted or top-dose-only effect, or another doubt; inactive = no such curve, though single readings can be large; an effect the other way counts as inactive or inconclusive.
SMILES,AmpC no deterg,AMA1-RON2 inh,VACV Venus inh,SARS PLpro yeast-1,Vaccinia mCherry,AmpC inh detg,SARS PLpro yeast-2
CC(C)NC(=S)N/N=C/c1ccc2c(c1)OCCO2,-35%,14%,-21%,16µM*,-20%,-7%,+
COc1cccc(/C=N/NC(=O)C(=O)Nc2ccccc2OC(F)(F)C(F)F)c1O,-27%,52%,?,3.5µM*,10µM*,-12%,i
CCOC(=O)c1ccc(NC(=O)CSc2nccn2Cc2ccc(OC)cc2)cc1,/,/,-11%,/,i,6%,/
O=S1(=O)N=C(N/N=C/c2ccccn2)c2ccccc21,-8%,-14%,-12%,22µM*,-19%,?,+
c1ccc2c(CCc3c[nH]c4ccccc34)ccnc2c1,/,/,66%,/,?,/,/
COC(=O)c1c(OCc2ccccc2)cc(=O)n2c1CCN(Cc1cccc(C)n1)CC2,/,/,0%,/,0%,/,/
O=C(Nc1ccc(S(=O)(=O)Nc2ccccc2F)cc1)N1CCCCC1,-14%,-14%,-5%,?,-8%,7%,+
CC(=O)N(CN1C(=O)c2ccccc2C1=O)c1ccc2c(c1)oc1ccccc12,-9%,0%,-7%,23%,-9%,-2%,/
Cc1ccc(Cc2cnc(N3C(=N)SC(c4ccccc4)C3=O)s2)cc1 (stereo not given),?,44%,-3%,8%,-7%,-6%,/
Cc1cccc(C)c1NC(=O)CC1SC2=NCCN2C1=O (stereo not given),-21%,4%,-15%,?,-18%,1%,i
CC(C)Oc1cccc(C(=O)Nc2ccc3oc(-c4cccc(Cl)c4)nc3c2)c1,/,/,-16%,/,-29%,8%,/
O=C(N/N=C/c1ccccc1C(=O)O)c1ccc(COc2cccc3cccnc23)cc1,-31%,-3%,0%,-1%,-2%,1%,/
COC(=O)c1c(NC(C)=O)sc(C)c1C,-9%,-6%,15%,0%,-22%,0%,/
CCOC(=O)c1nn(-c2cccc(Cl)c2)c2nc(Nc3ccccc3)cc(=O)n12,68%,11%,-6%,5%,-5%,-12%,/
Cc1ncc2c(c1CNC(=O)c1ccc3c(c1)OCO3)CCN(C(=O)c1noc3c1CCCC3)C2,/,/,-4%,/,-7%,/,/
O=C(NCCOc1ccccc1)c1ccccc1Cl,5%,1%,-7%,0%,-8%,-8%,/
O=C(CCCOc1ccc(Cl)cc1Cl)N/N=C/c1ccccc1O,-15%,64%,?,?,7.1µM*,-11%,i
CC(C)[C@H](NC(=O)c1ccccc1)C(=O)OCC(=O)c1c(N)n(C)c(=O)n(C)c1=O,-29%,-3%,/,3%,/,/,/
CCOC(=O)c1[nH]c2ccc(Cl)cc2c1NC(=O)c1nonc1C,-9%,9%,/,?,/,-1%,+
CC(C)c1ccc(NC(=O)c2cc3sc(Cl)cc3n2C)cc1,/,/,-14%,/,-19%,1%,/
COc1ccc(OCCN2CCC(C(=O)NC(c3ccc(F)cc3)c3ccc4ccccc4n3)CC2)cc1 (stereo not given),/,?,-5%,/,i,/,/
c1cncc(-c2ccc3ncnc(NCc4ccc5c(c4)OCO5)c3c2)c1,-48%,/,/,4%,/,?,i
CC(C)CN1CN(Cc2ccccc2)CNC1=S,-18%,5%,-10%,13µM*,i,-4%,+

# Screens as filed in PubChem.
